Screening results from PubChem.
Only some compounds are listed: those with a hit (about 9.9% of all), similar ones and a draw of the others.
Tau fibril ThT – tau fibrillization inhibition (ThT binding) | recombinant tau K18 P301L, heparin-induced fibrillization, ThT fluorescence | 270,000 tested, 2.1% active | Potency, µM (doses to about 57.4 µM), inactives show at the top dose activity, negative = inhibition, usual class: inhibitors | P10636; active means well fitted curve in the direction sought with a large enough effect; inconclusive means small, poorly fitted or top-dose-only effect, or another doubt; inactive means no such curve, though single readings can be large; an effect the other way counts as inactive or inconclusive; further: nearly all actives have a fitted effect of over 55% in size
Target sequence (P10636 561-689 P618L limits assumed): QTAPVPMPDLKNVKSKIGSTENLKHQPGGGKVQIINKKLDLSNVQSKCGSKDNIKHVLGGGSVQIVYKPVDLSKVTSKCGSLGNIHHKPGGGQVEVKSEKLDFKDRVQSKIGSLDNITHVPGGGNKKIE
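In this qHTS, human K18 P301L tau is incubated with compound and heparin for 6 hr at 37 C, and Thioflavin T fluorescence then reports fibril load.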
Tau FP inhib – inhibitors of human tau fibril formation; P10636; K18 P301L tau heparin fibrillization, Alexa594 FP, 6 h; Potency, µM (doses to about 57.7 µM), inactives show at the top dose activity, negative = inhibition, most hits filed as inhibitors; 280,000 tested, 0.39% active; AID 1468; active means well fitted curve in the direction sought with a large enough effect; inconclusive means small, poorly fitted or top-dose-only effect, or another doubt; inactive means no such curve, though single readings can be large; an effect the other way counts as inactive or inconclusive; further: nearly all actives have a fitted effect of over 55% in size
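Compound effects on tau fibrillization are measured by Alexa 594 fluorescence polarization (ex 555, em 632 nm). K18 P301L tau is used at 15 uM with 0.24 uM labeled tracer, and 20 uM heparin induces aggregation over 6 hr at 37 C.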
JMJD2E inh – JMJD2E (human) inhibition; B2RXH2; JMJD2E catalytic domain, FDH-coupled NADH fluorescence (FDH is formaldehyde dehydrogenase); Potency, µM (titrated, usually from 57.1 µM), for inactives: top-dose activity change, negative = inhibition, actives largely listed as inhibitors; 230,000 tested, 1.6% active; AID 2147;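 further: 0% = wells with enzyme and -100% = buffer wells without enzyme; nearly all actives have a fitted effect of over 50% in size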
ALDH1A1 block – blocks purified human ALDH1A1 activity; AID 1030; 220,000 tested, 7.3% active; P00352; Purified ALDH1A1, NADH fluorescence, propionaldehyde substrate; Potency, µM (titrated, usually from 75.3 µM), inactives show at the top dose activity, negative = inhibition, most hits filed as inhibitors;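 further: plate controls were no enzyme wells and a reference inhibitor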
Target sequence (P00352 whole entry, looked up): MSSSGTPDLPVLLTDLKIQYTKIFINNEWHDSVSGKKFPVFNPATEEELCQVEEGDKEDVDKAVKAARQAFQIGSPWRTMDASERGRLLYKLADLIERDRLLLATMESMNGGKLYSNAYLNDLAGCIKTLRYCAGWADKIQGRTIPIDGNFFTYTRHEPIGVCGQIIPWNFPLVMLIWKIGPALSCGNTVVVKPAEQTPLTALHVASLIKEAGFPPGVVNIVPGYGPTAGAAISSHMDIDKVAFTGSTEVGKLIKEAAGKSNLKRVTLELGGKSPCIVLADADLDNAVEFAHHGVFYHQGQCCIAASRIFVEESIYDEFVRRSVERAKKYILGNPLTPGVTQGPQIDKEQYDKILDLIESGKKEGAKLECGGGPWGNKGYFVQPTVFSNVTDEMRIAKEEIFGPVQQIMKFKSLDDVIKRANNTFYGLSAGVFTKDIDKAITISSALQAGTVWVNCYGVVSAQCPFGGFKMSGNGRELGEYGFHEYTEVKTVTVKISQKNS
HPGD block – inhibitors of human 15-hydroxyprostaglandin dehydrogenase (HPGD) | purified HPGD, NADH fluorescence kinetic, PGE2 substrate | Potency, µM, inactives show top-dose activity change, negative = inhibition, actives largely listed as inhibitors | 150,000 tested, 4.3% active
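NADH formation kinetics: reaction with 30 uM PGE2 and 1 mM NAD+ (final), 20 nM enzyme, Tris-HCl pH 8 with Tween 20, after 15 min compound preincubation at room temperature. Fluorescence change, last versus first of five reads.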
Tau fluor cs – counter-screen for tau fibril formation inhibitors. tau K18 P301L (four-repeat tau fragment) Alexa594 fluorescence, heparin fibrillization. Potency, µM (doses to about 57.7 µM), for inactives: at the top dose activity change, negative = decrease. 280,000 tested, 0.93% active. AID 1463; active means well fitted curve in the direction sought with a large enough effect; inconclusive means small, poorly fitted or top-dose-only effect, or another doubt; inactive means no such curve, though single readings can be large; an effect the other way counts as inactive or inconclusive; further: nearly all actives have a fitted effect of over 55% in size
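Human K18 P301L tau (15 uM unlabeled plus 0.24 uM Alexa 594-labeled, final) in 100 mM sodium acetate pH 7 was mixed with compound and 20 uM heparin and incubated 6 hr at 37 C.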
An asterisk follows results filed as active; ? = inconclusive; . = not tested or not shown; [ ] = remark or other dose. Unless noted, the call rests on the fitted dose curve; in most records, active means well fitted inhibition curve with a large enough effect (not every such curve was filed as active); inconclusive means small, poorly fitted or top-dose-only effect, or another doubt; inactive means no such curve, though single readings can be large or run the other way. Unless noted, on the % scale 0 is the no-effect control and ±100 the full control effect; potency means the concentration at half of the fitted maximal effect.

SMILES	Tau fibril ThT	Tau FP inhib	JMJD2E inh	ALDH1A1 block	HPGD block	Tau fluor cs
COC(=O)c1ccc(CSc2nc3sc(C(=O)O)c(C)c3c(=O)[nH]2)cc1	?	4%	11%	?	.	-13%
O=C(COC(=O)CC(c1ccccc1)c1ccccc1)Nc1ccc(F)c(F)c1	7%	?	?	-3%	.	?
O=C(Nc1ccccc1N1CCCCC1)c1ccccc1F	-5%	-4%	-6%	?	-21%	-9%
CCOC(=O)/C(=N/Nc1ccccc1)Sc1nnnn1-c1ccc(C)cc1	-1%	0%	5%	7.1µM*	-14%	2%
Cc1cc(OCc2nc(-c3ccncc3)no2)cc(C)c1Cl	-10%	-7%	-3%	-2%	.	-9%
C=CCN1c2ccccc2[C@]23C[C@@H](C(=O)OC)N(S(=O)(=O)c4ccc5c(c4)OCCN5C)C2=NC(C(=O)OC)=C(C(=O)OC)[C@H]13	1%[11.5 µM]	-1%[11.6 µM]	11%[11.4 µM]	6%[13.5 µM]	3%	-9%[11.6 µM]
Cc1ccc(-n2nnnc2SCC(=O)c2cc(C)n(-c3cc(C)on3)c2C)c(C)c1	-13%	-15%	?	2.2µM*	-18%	-22%
CCc1ccc(NC(=O)Cn2c3[n+](c4c(F)c(F)ccc42)CCCCC3)cc1	-6%	3%	15%	10µM*	.	4%
CCOc1cc(/C=N/O)ccc1OS(=O)(=O)c1ccc(C)cc1	1%	-10%	0%	?	-23%	-27%
O=[N+]([O-])c1cnc(Sc2ccncn2)s1	?	?	-13%	3.2µM*	.	?
CSc1ccccc1C(=O)NCCSc1ccccc1	-18%	-12%	6%	-4%	16µM*	-14%
O=C(/C=C/c1ccco1)Nc1ccc(C(=O)N2CCOCC2)cc1	-12%	-5%	-1%	?	18µM*	0%
COc1cccc(-c2nc(-c3ccc(NC(=O)c4cccs4)cc3)no2)c1	8%	?	?	?	?	-26%
COc1ccc2cc3cc(C(=O)Nc4ccccc4C)oc3nc2c1	?	-13%	.	.	.	-25%
CCOc1cc(C2C(C(=O)OC)=C(C)NC3=C2C(=O)c2ccccc23)cc(Br)c1OCC (centres undefined)	?	?	.	.	.	4µM*[quencher]
COc1ccc(S(=O)(=O)N2CCc3ccccc32)cc1C(=O)NCCc1ccccn1	-5%	-4%	3%	?	.	-8%
O=C(Cn1cnc2c(nc3n2CCCCC3)c1=O)Nc1ccc(F)c(Cl)c1	1%	-4%	.	.	.	0%
O=C(CCCCCn1c(=O)c2sccc2n(CC(=O)Nc2cccc(Cl)c2)c1=O)NCc1ccc2c(c1)OCO2	12%	?	.	.	.	?
COc1cc(/C=C2\SC(=S)N(Nc3ccccc3)C2=O)cc(OC)c1OC	?	-3%	-2%	7.1µM*	-17%	?
NC(=O)c1c(NC(=O)CSc2nnc(-c3ccco3)n2-c2ccccc2)sc2c1CCC2	?	-12%	?	?	28µM*	-17%
Brc1ccc(C2Nc3cccc4cccc(c34)N2)s1	13µM*	?	5%	?	-21%	?
CCN(CC)S(=O)(=O)c1cccc(NC(=O)CSc2nnc(N)s2)c1	11%	6%	-5%	?	.	8%
COc1ccc(S(=O)CC(=O)Nc2ccc(Cl)cc2Cl)cc1 (centres undefined)	-1%	-1%	10%	1%	.	5%
COc1ccc(C(=O)Nc2cc(-c3ccccc3)nn2-c2ccccc2)cc1	-4%	-5%	.	.	.	-15%
CCC(=O)NC(=S)Nc1ccc2oc(-c3ccc(OC)cc3)nc2c1	19%	12%	4%	-7%	.	18%
SMILES	Tau fibril ThT	Tau FP inhib	JMJD2E inh	ALDH1A1 block	HPGD block	Tau fluor cs
O=C(NCc1ccco1)C1CCN(c2ccc(S(=O)(=O)N3CCOCC3)cc2[N+](=O)[O-])CC1	-10%	0%	-5%	4%	.	2%
CC(C)CCNC(=O)N1CCN(S(=O)(=O)c2ccc3c(ccn3C)c2)CC1	-1%	-6%	.	.	.	-7%
Nc1cc(=O)[nH]c(SCC(=O)Nc2cccc(Cl)c2)n1	1%	0%	3%	-2%	-5%	-8%
C/C(=N\NC(=O)c1cc(-c2cccc([N+](=O)[O-])c2)n[nH]1)c1ccccc1O	2µM*	-5%	25µM*	-4%	-21%	?
Cc1ccc(-n2c(=O)c3c(c4cc(C)ccc4n3C)n(CC(=O)Nc3c(C)cccc3C)c2=O)cc1	16%	0%	.	.	.	8%
O=S(=O)(c1ccc(Cl)nc1)N1CCN(Cc2ccc3c(c2)OCO3)CC1	-6%	4%	1%	14µM*	-3%	-14%
CCN1CCN(C(c2cccc(F)c2)c2c(O)cc(C)n(CCOC)c2=O)CC1 (centres undefined)	?	?	.	.	.	-4%
CCOc1ccccc1NC(=O)c1ccc(S(=O)(=O)N(C)C)cc1	-4%	-9%	-2%	14µM*	-18%	-14%
Cc1cccc(NC(=O)Cn2c(=O)n3nc(CCn4nc(C)cc4C)nc3c3ccccc32)c1	-21%	-6%	0%	14µM*	-24%	-12%
Fc1cnc(N2CCc3ccccc32)nc1N1CCc2ccccc21	-2%	-1%	8%	2.2µM*	?	-10%
Cc1c(C)n(Cc2ccccc2)c2ccc(C(=O)NC(C)c3ccccc3)cc12 (centres undefined)	3%	4%	.	.	.	-13%
COc1ccc(Cc2nnc(N/N=C/c3ccc(O)cc3)[nH]c2=O)cc1OC	-9%	-6%	14µM*	4%	-20%	-14%
Cc1ccsc1CCN1C(=O)N(c2ccccc2)C(=O)C1CC(=O)Nc1ccc(F)cc1 (centres undefined)	-9%	?	.	.	.	?
O=C(COc1ccc(C(=O)c2ccc(F)cc2)cc1)NCc1ccc(F)cc1	-3%	-9%	-2%	-13%	-17%	-13%
c1ccc(-c2nn3c(-c4ccco4)nnc3s2)nc1	-18%	-12%	2%	24µM*	-22%	-10%
Cn1cc(-c2nc3cncnc3n(Cc3ccccc3Cl)c2=O)c2ccccc21	.	.	.	-15%	.	.
CC(C(=O)O)N1C(=O)/C(=C/c2cccn2C)SC1=S (centres undefined)	18µM*	0%	-22%	5%	-24%	-8%
CC(C)(C)c1cc(C(=S)N2CCN(CCO)CC2)cc(C(C)(C)C)c1O	-9%	-8%	-24%	18µM*	25µM*	6%
CCOC(=O)CSc1nc2c(c(=O)[nH]c(=O)n2C)n1CCc1ccccc1	-3%	3%	0%	?	-12%	1%
Cc1cc(C)cc(NC(=O)CN(C)S(=O)(=O)c2ccc3[nH]c4c(c3c2)CCCC4)c1	-7%	-9%	.	.	.	4.5µM*[quencher]
CCC(Sc1nc2cc3c(cc2c(=O)n1Cc1ccco1)OCO3)C(=O)NCCOC (centres undefined)	-10%	-6%	-3%	2.2µM*	-5%	-8%
O=S(=O)(c1ccc(Cl)cc1)c1nc(-c2ccco2)oc1N1CCOCC1	.	1%	-22%	.	.	5%
